The record followed here is PubChem BioAssay (NCI).

Some test systems named below: T-47D breast; BT-549 breast; MDA-MB-435 melanoma; SW-620 colon; MCF7 breast; HCT-116 colon; HCC-2998 colon; KM12 colon.
What all share (test): NCI-60 one-dose screen, 48 h (100 = growth as untreated, 0 = no growth, -100 = all killed)
What all share (conditions): 10 µM unless noted

About 83,000 compounds went through this panel and 20% of them were active in at least one assay; those are over-represented in the sample as a whole.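 For each line, cells grew in 96-well plates with the test compound present at a single concentration for 48 hours.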 A number with no mark means an inactive call. Calls of active or inactive are those of the source. How the source made its calls: active means growth percent below 10; inactive means the rest.

In the case of `CCOC(=O)C1C(=O)C=C(c2ccc(OC)cc2)CC1c1sc(N(C)Cc2ccccc2)nc1Cl` (stereo not drawn), the growth in the assay with T-47D breast was 64.2%; in the assay on BT-549 breast, 94.4%; in the assay with MDA-MB-435 melanoma it was 85.1%; in the assay on SW-620 colon it was 82.9%; in the assay with MCF7 breast it was 83.5%; in the assay with HCT-116 colon, 71.9%. For the same molecule, the growth in the assay with HCC-2998 colon was 98.9%; in the assay on KM12 colon, 81.4%.

Regarding `C=C(C)[C@@H]1CC[C@]2(C(=O)N3CCNCC3)CC[C@]3(C)[C@H](CC[C@@H]4[C@@]5(C)C/C(=C/c6ccncc6)C(=O)C(C)(C)[C@@H]5CC[C@]43C)[C@@H]12`, the growth with T-47D breast was 102%; in the assay with BT-549 breast it was 105%; in the assay on MDA-MB-435 melanoma, 105%; in the assay with SW-620 colon, 109%; with MCF7 breast it was 79.7%; with HCT-116 colon, 102%. In addition, the growth in the assay on HCC-2998 colon and in the assay with KM12 colon was 109% each time.

On to `NC(N)=Nc1nc2ccccc2o1`, for which the growth with T-47D breast is 98.3%; with BT-549 breast, 89.9%; with MDA-MB-435 melanoma, 122%; in the assay on SW-620 colon, 95.7%; with MCF7 breast, 96.8%; with HCT-116 colon, 95.5%. Besides, the growth with HCC-2998 colon is 82.5%; with KM12 colon it was 95.9%.

Take `O=C(Nc1ccc(Cl)c(Cl)c1)NS(=O)(=O)c1cnccc1Oc1ccc(F)cc1`: the growth is -0.777% (active) in the assay with T-47D breast; 93.7% with BT-549 breast; 86.8% in the assay with MDA-MB-435 melanoma; 65.3% in the assay on SW-620 colon; 58.6% with MCF7 breast; 41.3% with HCT-116 colon. The growth with HCC-2998 colon was 76.7%; with KM12 colon it was 48.7%.

For the molecule `COc1ccc(-c2ccc(-c3ccc(C(=N)N)cn3)s2)cc1OC`, the growth is 84.6% with T-47D breast; 94.4% in the assay on BT-549 breast; 103% in the assay with MDA-MB-435 melanoma; 90.3% in the assay on SW-620 colon; 84.9% in the assay on MCF7 breast; 80.2% with HCT-116 colon. Further, the growth is 109% with HCC-2998 colon and 95.9% in the assay on KM12 colon.

Turning to `COc1ccc(-c2ccc(-c3ccc(-c4ccc(C(=N)N)cc4)s3)s2)cc1OC`, the growth is 28.5% in the assay on T-47D breast; 98.3% in the assay on BT-549 breast; 88.2% in the assay on MDA-MB-435 melanoma; -40.8% (active) in the assay on SW-620 colon; -19.8% (active) in the assay with MCF7 breast; 27.5% with HCT-116 colon. In addition, the growth with HCC-2998 colon was -68.6% (active); in the assay on KM12 colon, -42.5% (active).

Regarding `COc1ccc(Nc2ncccc2C(=O)NCc2cn(Cc3cccc(Oc4ccccc4)c3)nn2)cc1`, the growth with T-47D breast was 50.5%; in the assay with BT-549 breast it was 53.1%; in the assay with MDA-MB-435 melanoma, -16.3% (active); in the assay on SW-620 colon it was 24.6%; in the assay with MCF7 breast, 20%; in the assay with HCT-116 colon, 23.3%. Further, the growth is 41.7% in the assay with HCC-2998 colon and 20.2% in the assay with KM12 colon.

On to `Cc1cc(N/N=C/c2nc(-c3ccccc3)oc2C)c2cc(Cl)ccc2n1`, for which the growth in the assay on T-47D breast is -1.37% (active); with BT-549 breast, 87%; in the assay with MDA-MB-435 melanoma it was -95.6% (active); with SW-620 colon, -73.3% (active); in the assay with MCF7 breast, -71.9% (active); in the assay on HCT-116 colon it was -94.2% (active). Further, the growth with HCC-2998 colon is -77.4% (active); in the assay with KM12 colon, -83.3% (active).

Take `Clc1ccc(-c2nc3ccccc3s2)cc1Cl`: the growth in the assay on T-47D breast was 61.3%; in the assay with BT-549 breast it was 97.4%; in the assay on MDA-MB-435 melanoma it was 121%; in the assay with SW-620 colon, 82.6%; with MCF7 breast, 67.8%; in the assay on HCT-116 colon, 99%. In addition, the growth in the assay with HCC-2998 colon is 93.9%; in the assay on KM12 colon, 97.1%.

On to `NC(=O)c1c(NC(=S)Nc2ccc(OC(F)(F)F)cc2)sc2c1CCC1(C2)OCCO1`, for which the growth in the assay on T-47D breast is 86%; in the assay with BT-549 breast, 93.8%; in the assay on MDA-MB-435 melanoma, 81.6%; in the assay with SW-620 colon it was 92.9%; in the assay on MCF7 breast, 90.1%; with HCT-116 colon, 98.2%. The growth in the assay with HCC-2998 colon is 102%; in the assay with KM12 colon, 94.6%.

For the molecule `CN(C)CC(C(=O)c1ccccc1)c1ccccc1` (stereo not drawn), the growth in the assay with T-47D breast was 66.6%; in the assay on BT-549 breast it was 23.3%; in the assay with MDA-MB-435 melanoma, 23.1%; in the assay with SW-620 colon, -61.9% (active); with MCF7 breast, 10.5%; in the assay with HCT-116 colon it was -94.7% (active). Moreover, the figures for the growth in the assay with HCC-2998 colon and in the assay with KM12 colon were 74.9% and 10.8%, respectively.

With `C=C1CCC2C3(C)COC(c4ccccc4)OC3CCC2(C)C1/C=C/C1=CCOC1=O` (stereo not drawn), the growth with T-47D breast was 72.2%; in the assay on BT-549 breast, -18.3% (active); in the assay on MDA-MB-435 melanoma, 31.4%; in the assay with SW-620 colon, 25.6%; with MCF7 breast it was 31.8%; with HCT-116 colon, 8% (active). Also, the growth is 111% in the assay on HCC-2998 colon and 28.7% with KM12 colon.

With `COc1ccc2[nH]c(=O)c3c4ccccc4cn3c2c1`, the growth with T-47D breast was 44.6%; in the assay with BT-549 breast it was 37.9%; with MDA-MB-435 melanoma it was -23.3% (active); in the assay on SW-620 colon, 13.3%; in the assay on MCF7 breast it was 17.1%; in the assay with HCT-116 colon it was -28.9% (active). In addition, the growth in the assay on HCC-2998 colon is 31.3%; in the assay with KM12 colon, 10.4%.

In the case of `CCCCN(CCCC)c1ccc(C(=N)c2ccc(N(CCCC)CCCC)cc2)cc1`, the growth with T-47D breast was -31.3% (active); with BT-549 breast it was -7.68% (active); with MDA-MB-435 melanoma, -72.4% (active); in the assay on SW-620 colon, -84% (active); in the assay on MCF7 breast it was -85.5% (active); with HCT-116 colon, -99.9% (active). Besides, the growth in the assay with HCC-2998 colon is -96.7% (active); in the assay on KM12 colon, -95.1% (active).

Take `Nc1cccc(Cl)c1N`: the growth in the assay on T-47D breast is 54.6%; in the assay on BT-549 breast it was 97.6%; in the assay on MDA-MB-435 melanoma, 106%; in the assay with SW-620 colon, 101%; with MCF7 breast, 39.6%; in the assay on HCT-116 colon, 100%. The growth with HCC-2998 colon was 84.2%; with KM12 colon, 99.5%.

As for `CN1C(=O)N(C)C2C1NN=c1s/c(=C\C=C\c3ccccc3)c(=O)n12` (stereo not drawn), the growth was 53.1% with T-47D breast; 55.2% in the assay on BT-549 breast; 4.66% (active) with MDA-MB-435 melanoma; 40% in the assay on SW-620 colon; -94.6% (active) with MCF7 breast; 31.8% in the assay on HCT-116 colon. The growth was 63.1% in the assay on HCC-2998 colon and 23.2% in the assay on KM12 colon.
